Compounds without any hit were thinned out: in the full panel of roughly 83,000, 20% have a hit.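 Plates (96-well) were seeded with cells, treated with compound at one concentration, and incubated for 48 hours before percent growth was determined.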 The source made the active and inactive calls. The calls were made as follows: active = growth percent below 10; inactive = the rest.
Tests used:
Test in all cases: NCI-60 one-dose screen, 48 h (100 = growth as untreated, 0 = no growth, -100 = all killed)
Settings in all cases: 10 µM unless noted
[1] = test system: HCT-15 colon
[2] = test system: HT29 colon
[3] = test system: SNB-75 CNS
[4] = test system: SNB-19 CNS
[5] = test system: U251 CNS
[6] = test system: PC-3 prostate
[7] = test system: SK-MEL-5 melanoma
[8] = test system: UACC-62 melanoma
[9] = test system: LOX IMVI melanoma
[10] = test system: SK-MEL-28 melanoma

Measured: growth

COc1cccc(-c2nc(-c3ccc(NS(=O)(=O)c4ccccc4)cc3)[nH]c2-c2ccnc(Br)c2)c1
active: [1] 3.93% | [9] 4.69%
inactive: [2] 32.8% | [3] 15% | [4] 39.8% | [5] 35.4% | [6] 15.1% | [7] 41.7% | [8] 14.8% | [10] 25.6%

Cn1cc(-c2ccc3cc(-c4ccc(CC(=O)Nc5cc(C(C)(C)C)nn5C)cc4)cnc3c2)cn1
inactive: [2] 22.6% | [4] 29.2% | [5] 20.1% | [9] 14.1% | [10] 16.7%
active: [1] 5.84% | [3] 3.79% | [6] 3.81% | [7] -35.4% | [8] -16.6%

Cc1cccc2c(=O)c3c(sc12)c(NCc1ccccc1)nc1ccccc13
inactive: [1] 64.3% | [2] 83.4% | [3] 96.1% | [4] 107% | [5] 101% | [6] 89.1% | [7] 94.5% | [8] 74.3% | [9] 93.6% | [10] 116%

O=C(Nn1c(NCC(=O)N2c3ccccc3Sc3ccccc32)nnc1-c1ccc(O)cc1)c1ccccc1
inactive: [1] 98% | [2] 103% | [3] 102% | [4] 107% | [5] 103% | [6] 90.7% | [7] 107% | [8] 98.9% | [9] 90.8% | [10] 115%

O=C1CCC(C(=O)NCCNCCNC(=O)C2CCC(=O)N2)N1 (stereo not given)
inactive: [1] 99.8% | [2] 89.8% | [3] 101% | [4] 98.3% | [5] 97.7% | [6] 78.5% | [7] 91.3% | [8] 99.4% | [9] 96.5% | [10] 112%

O=c1ccc(N=Nc2ccc([N+](=O)[O-])cc2)ccc1O
active: [7] 9.1% | [9] 3.95%
inactive: [1] 13.2% | [2] 25.9% | [3] 30.7% | [4] 19% | [5] 17.4% | [6] 34.2% | [8] 15.2% | [10] 41.1%

COc1cc(CCC[P+](c2ccccc2)(c2ccccc2)c2ccccc2)c(OC)c2c1OCO2
inactive: [1] 93.1% | [2] 47.2% | [4] 15.2% | [5] 11.5% | [6] 14.4% | [9] 29.6% | [10] 32.1%
active: [3] 3.69% | [7] -48.9% | [8] 0.576%

Cc1ccc(C(CC(=O)O)c2c(C)[nH][nH]c2=O)cc1 (stereo not given)
inactive: [1] 103% | [2] 113% | [3] 92.9% | [4] 98.5% | [5] 96.4% | [6] 105% | [7] 102% | [8] 96.1% | [9] 95.5% | [10] 110%

Cc1ccc(/C=C(\C#N)n2nc3cccc(F)c3n2)cc1
inactive: [1] 82.6% | [2] 114% | [3] 74.7% | [4] 96.6% | [5] 86.3% | [6] 102% | [7] 89.9% | [8] 83.7% | [9] 86.2% | [10] 96.2%

O=C1c2cccc3cccc(c23)C(=O)N1Nc1nc(NC2CCCCC2)nc(N2CCOCC2)n1
inactive: [1] 93.1% | [2] 107% | [3] 88.9% | [4] 91% | [5] 97.5% | [6] 98.2% | [7] 92.7% | [8] 89.1% | [9] 91.1% | [10] 101%

CC([C@H]1CCC2C3CCC4C(=O)C(NC=O)=CC[C@]4(C)C3CC[C@@]21C)N(C)C (stereo not given in full)
active: [1] -37.1% | [2] -20.2% | [7] -56% | [8] -39.7% | [9] -37.2% | [10] -70.1%
inactive: [3] 34.1% | [4] 76% | [5] 25.6% | [6] 27.4%

Cc1cccc2c3c(sc12)C(c1ccc(F)cc1)C(C#N)=C(N)O3 (stereo not given)
active: [1] 8.13% | [2] 9.55% | [6] 8.46% | [7] -3.29% | [9] 9.86%
inactive: [3] 23.4% | [4] 23.8% | [5] 25.5% | [8] 24.9% | [10] 62%

C[C@H](C(=O)Nc1ccc(S(N)(=O)=O)cc1)S(=O)(=O)c1ccccc1
inactive: [1] 98.1% | [2] 107% | [3] 96.9% | [4] 95.5% | [5] 97.5% | [6] 101% | [7] 99.2% | [8] 102% | [9] 98% | [10] 115%

O=CN(SSN(C=O)C1CCCCC1)C1CCCCC1
inactive: [1] 109% | [2] 108% | [3] 109% | [4] 99.9% | [5] 109% | [6] 103% | [7] 119% | [8] 85.5% | [9] 96.8% | [10] 116%

O=C(Nc1ccc(OS(=O)(=O)c2ccc(F)cc2)cc1)c1ccc(Cl)cc1
inactive: [1] 89.9% | [2] 80.1% | [3] 114% | [4] 99.4% | [5] 100% | [6] 91.8% | [7] 90.8% | [8] 96% | [9] 98.7% | [10] 107%

O=S(=O)(NCCCNc1cc(-c2c(-c3cccc(O)c3)nc3sccn23)ccn1)c1cccc2ccccc12
inactive: [1] 24.4% | [2] 36.1% | [4] 66.5% | [5] 46.2% | [6] 30.4% | [7] 37.3% | [8] 39% | [9] 33% | [10] 67.3%
active: [3] 4.78%

CSc1nc2ccc(C)cc2cc1/C=N/O
inactive: [1] 86.7% | [2] 93.1% | [3] 59.2% | [4] 95.7% | [5] 78.6% | [6] 79% | [7] 90% | [8] 77% | [9] 91.9% | [10] 101%

Cc1cc(O)c(C2=NN(c3ccc(S(N)(=O)=O)cc3)C(/C=C/c3ccccc3)C2)cc1Cl (stereo not given)
inactive: [1] 85.7% | [2] 33.5% | [3] 51.3% | [4] 66.4% | [5] 22.5% | [6] 32.6% | [7] 19.1% | [9] 18.5% | [10] 23.9%
active: [8] -10.9%

Oc1ccc(C#CCOc2ccccc2)cc1CNCCN(Cc1ccccn1)Cc1ccccn1
active: [1] 4.51% | [5] 7.44% | [7] 1.89% | [8] 9.83% | [9] 3.51%
inactive: [2] 25.5% | [3] 25.6% | [4] 20.7% | [6] 27.7% | [10] 32.9%

Cn1cc(-c2cc3ncnc(Nc4ccc(CC(=O)Nc5cc(C(C)(C)C)nn5C)cc4)c3s2)cn1
inactive: [1] 54.8% | [2] 50% | [3] 56.3% | [4] 95.7% | [5] 61.2% | [6] 43.9% | [7] 49% | [8] 33.5% | [9] 33.6% | [10] 77.2%

Cc1nc(S(=O)(=O)c2ccccc2)c(S(=O)(=O)Cc2ccc([N+](=O)[O-])cc2)o1
inactive: [1] 82.5% | [2] 91.2% | [3] 72.9% | [4] 92.5% | [5] 98.8% | [6] 87.9% | [7] 95.9% | [8] 79.8% | [9] 89.6% | [10] 103%

Cc1c(C(=O)N[C@@H](Cc2ccccc2)C(=O)C(=O)NCc2ccc(F)cc2)[nH]c2ccccc2c1=O
inactive: [1] 96.2% | [2] 101% | [3] 88.5% | [4] 96.9% | [5] 101% | [6] 86.5% | [7] 98.7% | [8] 91.7% | [9] 99.9% | [10] 100%

Cc1onc2c(-c3ccccc3)n[nH]c(=O)c12
inactive: [1] 104% | [2] 90.4% | [3] 83% | [4] 90.3% | [5] 97.6% | [6] 90.5% | [7] 105% | [8] 95.3% | [9] 104% | [10] 108%

CCOC(=O)Nc1ccc(-c2nc(-c3cccc(OCCN4CCOCC4)c3)c(-c3ccnc(Br)c3)[nH]2)cc1
inactive: [1] 11% | [4] 50.6% | [5] 26.5% | [6] 26.2% | [7] 38.1% | [8] 32.9% | [9] 14.1% | [10] 30.6%
active: [2] 8.48% | [3] 3.74%

COc1nc2ccccc2cc1-c1nc2c(cnn2-c2ccccc2)c(=O)[nH]1
inactive: [1] 24.8% | [3] 28.2% | [4] 42.1% | [5] 37.8% | [6] 41.2% | [7] 41.7% | [8] 36.3% | [9] 35% | [10] 56.7%
active: [2] 9.45%

N#CC1=C(N)Oc2c(sc3c(Br)cccc23)C1c1ccc([N+](=O)[O-])cc1 (stereo not given)
inactive: [3] 25.8% | [4] 30.8% | [5] 14.6% | [6] 13.6% | [8] 15.2% | [10] 61.4%
active: [1] 7.43% | [2] 2.5% | [7] 0.865% | [9] -11.3%

COc1cc(Nc2cn[nH]c2-c2ccc(Cl)cc2)cc(OC)c1OC
active: [3] -9.76%
inactive: [1] 35.9% | [2] 15% | [4] 56% | [5] 35.3% | [6] 56.4% | [7] 39.1% | [8] 23.2% | [9] 41.6% | [10] 46.2%
